# ± gives the standard deviation.
# System: EfPiwi piRISC loaded with piRNA #1 (26 nt)
# Assay: pre-steady-state target cleavage rate (min^-1); auxiliary factor: 500 nM Ephydatia muelleri Gtsf1; guide: piRNA #1 5'p-UGAGGUAGUAGGUUGUAUAGUAUCCA; MIWI and MILI are mouse PIWI proteins and EfPiwi is from a freshwater sponge; tags in brackets are library labels; higher = faster piRNA-guided slicing of the target
# Procedure, shortened: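 The pre-steady-state cleavage rate was obtained by Cleave-'n-Seq with a burst-and-steady-state fit. A transcribed, DNA-blocked target RNA library (0.1 nM) was mixed with 1 nM active affinity-purified piRISC carrying one synthetic guide, with or without 500 nM GTSF1 partner protein, in HEPES–potassium acetate buffer at 33 °C for 0–8 or 0–960 min. Uncleaved targets were sequenced and normalised to depth and to weakly complementary targets, with three trials pooled and k3 capped at 0.0001 min^-1.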
row,Sequence,pre-steady-state target cleavage rate
1,GGAGACGAUACUAUUCAACCUACUUCCUCA,0.00413 ± 0.0031
2,GGAGAGGAUACUAUUCAACCUAGUACCUCA,0.00256 ± 0.0017
3,GGAGUGGAUACUAUACAACCUACUUCGUCA,0.00391 ± 0.0021
4,GGAGACCUUACUAUACAACCUAGUACGUCA,0.00357 ± 0.0023
5,GGAGACGAUACUAUAGAACGUACUACCUCA,0.00177 ± 0.0015
6,GGAGUGGAUACUAUACGAACCUACUACCUCA,0.00789 ± 0.0039
7,GGAGACGAUAGUAUACAACCUACUACGUCA,0.0019 ± 0.0015
8,GGAGACCAUACUAUACAAACUACUACCUCA,0.00853 ± 0.0037
9,GGAGACGAUACUAUACAACCUUACUACCUCA,0.00805 ± 0.0039
10,GGAGUGGAUACUAUACAAGCUACUACGUCA,0.00405 ± 0.0015
11,GGAGAGGAUACUAUACAACCUACUACCUAA,0.0131 ± 0.0058
12,GGAGACCUAUGAUAUGUUGGUACUACCUCU [g2:g10:cont:t1U],< 0.0001
13,GGAGUGGAAACUAUACAACCUACUACCUGA,0.00283 ± 0.0023
14,GGAGACGAUACUAUACAACCUAGUAGCUCA,0.00474 ± 0.0023
15,GGAGAGGUUACUAUACAACCUACUACGUCA,0.00435 ± 0.0016
16,GGAGAGGAAACUAUACAACCAACUACCUCA,0.00523 ± 0.0026
17,GGAGAGGAUACUAUACAACCUACUUCCACA,0.00373 ± 0.0022
18,GGAGUGGUUUCUAUACAACCUACUACCUCA,0.00603 ± 0.0034
19,GGAGACCAUACUAUACAACCUAGUAGCUCA,0.00225 ± 0.0017
20,GGAGACCAUACUAUACAACCUUACUACCUCA,0.00561 ± 0.0036

row,Sequence,pre-steady-state target cleavage rate
1,GGAGACGAAACUAUACAACCUUCUACCUCA,0.00751 ± 0.0034
2,GGAGUGGAUACUAUACAACCUACAACCUGA,0.00253 ± 0.0013
3,GGAGACGAUACUAUACAACCUACUACCCUCA,0.00506 ± 0.0015
4,GGAGAGGAUACUAUACAAGCCUACUACCUCA,0.00835 ± 0.005
5,GGAGAGGAUACUAUACAACCUAGUACCACA,0.00381 ± 0.0016
6,GGAGACGAUACUAUACAACUACUACCUCA,0.00742 ± 0.0033
7,GGAGUGGAUACUAUACAACCUACAACGUCA,0.00302 ± 0.0017
8,GGAGACCUAUGAUAUGUACCUUCUACCUGA,< 0.0001
9,GGAGUGGAUACUAUACAACCUAGAUCCUCA,0.00311 ± 0.0016
10,GGAGUGGAUACUAUACAACCUAGAACCUCA,0.00464 ± 0.0024
11,GGAGUGGAUACUAUACAACCUGACUACCUCA,0.00415 ± 0.002
12,GGAGACCUUACUAUACAACACUACUACCUCA,0.0118 ± 0.0053
13,GGAGACCUAACUAUACACCUACUACCUCA,0.00586 ± 0.0042
14,GGAGUCGAUACUAUUCAACCUACUACCUCA,0.00506 ± 0.0029
15,GGAGACCUUACUAUACAACCUAUUACCUCA,0.0052 ± 0.0025
16,GGAGACCAAACUAUACAACCAACUACCUCA,0.00588 ± 0.003
17,GGAGACGAUACGAUACAACCUACUACCUCA,0.049 ± 0.019
18,GGAGUGGAUAGUAUACAACGUACUACCUCA,0.00231 ± 0.0021
19,GGAGACCAUACUAUACUACCUACUACCUCA,0.00859 ± 0.0036
20,GGAGAGGAUACUAUACAAGCUACUACCUGA,0.00442 ± 0.0019

# — the supplement of paper PMC10338343
